From PubChem BioAssay (NCI)
This is part of a sample that, as a whole, favours compounds with a hit. Of some 83,000 tested, about 20% had one in any assay.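 Plates (96-well) were seeded with cells, treated with compound at one concentration, and incubated for 48 hours before percent growth was determined.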 The source made the active and inactive calls. Rule for the calls: active = growth percent below 10; inactive = the rest.

Experiments:
Test in all cases: NCI-60 one-dose screen, 48 h (100 = growth as untreated, 0 = no growth, -100 = all killed)
Conditions in all cases: 10 µM unless noted
[1] = system: T-47D breast
[2] = system: BT-549 breast
[3] = system: MDA-MB-435 melanoma
[4] = system: SW-620 colon
[5] = system: MCF7 breast
[6] = system: HCT-116 colon
[7] = system: HCC-2998 colon
[8] = system: KM12 colon

Measured: growth

O=C1NC(=O)C(c2ccccc2)O1 (stereo not drawn)
inactive: [1] 83.8% | [2] 99.6% | [3] 104% | [4] 111% | [5] 105% | [6] 98.1% | [7] 105% | [8] 112%

CCCC1OC(c2ccco2)OCC1CC (stereo not drawn)
inactive: [1] 103% | [2] 98.3% | [3] 108% | [4] 99.1% | [5] 117% | [6] 99% | [7] 101% | [8] 103%

O=C(O)c1ccccc1Cc1ccc2c(c1)CCCC2
inactive: [1] 113% | [2] 106% | [3] 115% | [4] 99.5% | [5] 91.7% | [6] 104% | [7] 115% | [8] 113%

O=C(OC1CCCC1)c1ccccc1Cl
inactive: [1] 96% | [2] 104% | [3] 105% | [4] 106% | [5] 96.2% | [6] 98.7% | [7] 103% | [8] 105%

CCCCCC#CC(=O)O
inactive: [1] 85.2% | [2] 64.1% | [3] 107% | [4] 104% | [5] 95.4% | [6] 112% | [7] 113% | [8] 121%

CC(CO)(CO)C(=O)O
inactive: [1] 95.5% | [2] 109% | [3] 105% | [4] 104% | [5] 101% | [6] 102% | [7] 94.6% | [8] 106%

O=S(Cc1ccccc1)/C(=C/NC(=S)Nc1cc(Cl)ccc1Cl)c1ccccc1 (stereo not drawn)
inactive: [1] 104% | [2] 96.5% | [3] 108% | [4] 107% | [5] 96.9% | [6] 109% | [7] 103% | [8] 100%

C/C(O)=C(/C=N\C(=S)Nc1ccc(S(=O)(=O)Nc2nccs2)cc1)C(=O)Nc1ccccc1C
inactive: [1] 90.2% | [2] 99.2% | [3] 109% | [4] 95.6% | [5] 101% | [6] 94.7% | [7] 109% | [8] 96.8%

NNC(=O)CCCCl
inactive: [1] 100% | [2] 119% | [3] 108% | [4] 105% | [5] 98.4% | [6] 108% | [7] 102% | [8] 102%

CCN(CC)CCOC(=O)Nc1c(C(C)C)cccc1C(C)C
inactive: [1] 103% | [2] 117% | [3] 102% | [4] 118% | [5] 101% | [6] 101% | [7] 114% | [8] 105%

COc1cccc(C(=O)NNC(=O)c2cccc3ccccc23)c1
inactive: [1] 95.4% | [2] 110% | [3] 113% | [4] 107% | [5] 109% | [6] 108% | [7] 102% | [8] 115%

Cc1cccc(C)c1NC(=S)/N=C\c1c(O)[nH]c(=O)[nH]c1=O
inactive: [1] 104% | [2] 93.9% | [3] 107% | [4] 105% | [5] 93.6% | [6] 106% | [7] 102% | [8] 103%

CCOC(=O)c1ccc(C(C)(C)C)cc1
inactive: [1] 105% | [2] 109% | [3] 108% | [4] 107% | [5] 104% | [6] 102% | [7] 100% | [8] 105%

O=[N+]([O-])c1c(O)c(CNCCCO)cc(CNCCCO)c1O
inactive: [1] 113% | [2] 119% | [3] 111% | [4] 96.3% | [5] 112% | [6] 97.4% | [7] 106% | [8] 138%

CC(=O)C1C(=O)C(=O)N(c2ccc(Cl)c(Cl)c2)C1=O (stereo not drawn)
inactive: [1] 93.2% | [2] 97.5% | [3] 103% | [4] 108% | [5] 89.1% | [6] 91.3% | [7] 101% | [8] 103%

Cc1ccc(O)c(N)c1
inactive: [1] 92.8% | [2] 95.2% | [3] 112% | [4] 121% | [5] 99.9% | [6] 111% | [7] 110% | [8] 110%

O=C1C=C(c2ccccc2)C(O)(c2ccccc2)C1 (stereo not drawn)
inactive: [1] 90.6% | [2] 94.8% | [3] 97.4% | [4] 108% | [5] 98.2% | [6] 98.4% | [7] 122% | [8] 107%

CCCCCCCCCCCCSC1=C(Cl)C(=O)C(OC)=C(OC)C1=O
active: [5] 6.48% | [7] 4.65%
inactive: [1] 14.1% | [2] 58.3% | [3] 25.9% | [4] 27.5% | [6] 16% | [8] 24.4%

CCOC(=N)CC(=O)Nc1cccc(C)c1Cl
inactive: [1] 95% | [2] 103% | [3] 98.6% | [4] 94.9% | [5] 89.5% | [6] 96.3% | [7] 102% | [8] 96.7%

Cc1onc(-c2ccccc2Cl)c1C(=O)Cl
inactive: [1] 99.5% | [2] 117% | [3] 95.3% | [4] 103% | [5] 89% | [6] 105% | [7] 102% | [8] 119%

O=CNCCc1ccccc1
inactive: [1] 101% | [2] 96.5% | [3] 102% | [4] 113% | [5] 95.3% | [6] 102% | [7] 122% | [8] 131%

CC(=O)N(C)N=Nc1ccc(C)cc1
inactive: [1] 102% | [2] 90.1% | [3] 103% | [4] 98.6% | [5] 106% | [6] 101% | [7] 91.5% | [8] 118%

O=C(O)Cc1ccccn1
inactive: [1] 110% | [2] 101% | [3] 104% | [4] 105% | [5] 100% | [6] 104% | [7] 111% | [8] 104%

Nc1ncc([N+](=O)[O-])cn1
inactive: [1] 103% | [2] 111% | [3] 113% | [4] 104% | [5] 98.1% | [6] 106% | [7] 107% | [8] 101%

Cn1c(=O)c2[nH]c(CC(=O)O)nc2n(C)c1=O
inactive: [1] 102% | [2] 107% | [3] 112% | [4] 108% | [5] 101% | [6] 104% | [7] 101% | [8] 105%

CC(=O)OC(C)c1cccc(C#N)c1 (stereo not drawn)
inactive: [1] 99.1% | [2] 109% | [3] 113% | [4] 98.2% | [5] 101% | [6] 100% | [7] 107% | [8] 104%

Cc1ccc(NCN2C(=O)c3ccccc3C2=O)c(C)n1
inactive: [1] 119% | [2] 108% | [3] 105% | [4] 108% | [5] 112% | [6] 101% | [7] 106% | [8] 99.5%

CCOC(=O)C1(N)CCCCC1
inactive: [1] 93.4% | [2] 113% | [3] 99.2% | [4] 103% | [5] 97.1% | [6] 96% | [7] 101% | [8] 107%

O=[N+]([O-])c1ccc(-c2nc(N(CCO)CCO)c3ccccc3n2)o1
active: [1] 8.21% | [2] -88.5% | [3] -85.5% | [4] -8.14% | [5] 0.425% | [6] -7.95% | [7] -93.2% | [8] -29.1%

Cc1cc(C)cc(OCC(=O)O)c1
inactive: [1] 96.6% | [2] 97.9% | [3] 104% | [4] 109% | [5] 97.7% | [6] 96.9% | [7] 102% | [8] 110%

CCCCCCCCCCCCCCCCCCSC(=N)N
inactive: [1] 90% | [2] 104% | [3] 84.7% | [4] 46.3% | [5] 51.7% | [6] 66.6% | [7] 45.2% | [8] 64.5%

C#CCSc1nnnn1-c1ccccc1
inactive: [1] 39.6% | [2] 76.8% | [3] 85.3% | [4] 53.2% | [5] 69.3% | [6] 71.6% | [7] 104% | [8] 77.6%

S=c1nc2[nH]c3ccccc3c2n[nH]1
inactive: [1] 88.2% | [2] 102% | [3] 107% | [4] 95% | [5] 92.2% | [6] 96.4% | [7] 102% | [8] 130%

COc1cc2c(c(OC)c1OC)-c1ccc(SC)c(=O)cc1[C@@H](NC1OC(CO)C(O)C(O)C1O)CC2 (stereo partly drawn)
inactive: [1] 52.5% | [2] 14.9% | [4] 18.8% | [5] 13.9%
active: [3] -39.6% | [6] 9.89% | [7] -4.3% | [8] -3.89%

CC(=O)c1cccc(O)c1
inactive: [1] 103% | [2] 113% | [3] 107% | [4] 101% | [5] 94.3% | [6] 99.9% | [7] 110% | [8] 103%

Cc1cc(=O)n(Nc2ccccc2)c(O)c1C#N
inactive: [1] 92% | [2] 107% | [3] 108% | [4] 98.6% | [5] 98.4% | [6] 101% | [7] 112% | [8] 92.9%
